Laboratory results as given in the supplement of paper PMC6555819.

test system: VDR:RXRa (NR concentration 270 nM, RXRa partner concentration 90 nM); experiment: PBM binding z-score (relative to random genomic background probes); higher = stronger binding; sequences stand for … in GC…GCGATTGACAGCGTAGAATGAAGG
Description: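 Protein-binding microarray (Agilent 4x180K custom design, double-stranded 60-nt probes: 5' GC cap, 34-nt variable region, 24-nt constant primer region; full probe sequence given). Purified or IVT nuclear receptor:RXRα heterodimers (3:1 NR:RXRα, mostly 270:90 nM) or homodimers were incubated for 1 h in PBS with 2% milk and no ligand, then detected with Alexa488 antibodies. Fluorescence from o1-orientation probes (~5 replicates averaged) was converted to z-scores against 500 random hg19 background probes. Variable regions are seed direct-repeat (DR0–DR5) sites, all their single-nucleotide variants and half-site ablations.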

| Sequence | PBM binding z-score |
| --- | --- |
| CAAACTAGGTCACAGAGGGCAAAGTCCGTGCGTA | 7.09 |
| CGAATTAGGTCAAAGGACAGTGAAAGGCGACGTA | 1.65 |
| CGAACTAGGTGACCAGGACAGTGAAGAGGTTGGA | 0.673 |
| TCTCGGAGGACACGAAAGGTCAGAACTCGACATC | 3.19 |
| CTAACTAGGTCACGAAAGGTCAAAGTCGAATGAC | 6.76 |
| CGAACTAGGACAAAGGACAGTGAAAGGCGACGTA | -0.353 |
| AGTCAAATTTCACTAGGTAACGTAAGATTCAGCT | 0.337 |
| CCTACTGGGCCAAAAAGGTAATTGATGCCGATAA | -0.157 |
| CCGAGTGGGTTACGAGGGGGCATTCAGTGCGAAT | 5.13 |
| ATATGTAGGTTAGGATCATTCAGAAAGTAGGGAA | 0.744 |
| TCTAGTTGGTCACGGAGGTCACACGCGACGGGTA | 5.87 |
| GATACAGGGTGAAGGCCAGAGTACGCGTATTGAT | -0.32 |
| TCTGCTAGGTCAACGATGGTCAGCGAATCTGCTA | 1.66 |
| CCTTCTGGGCCATTCAGAGGTCATTGATCATATG | 4.01 |
| CAAACTAGGTCACGAAAGGGCAAAGTCGAATGAC | 5.28 |
| CCTGCTAGGTCAATGGTCAGCTAAAGCAGCTCGC | 1.02 |
| TCCAGTAGGTTACGGGGGCATTCAGGGATGAAGA | 4.04 |
| AGAATGAGGTTATACGTAGGTCAGGGAAGAAAGT | 3.34 |
| CGAACTAGGTCAAAGGACAGGGAAAGGCGACGTA | 1.27 |
| CCTACTGGGCCATGAAAGGTCATTGATTCAGTGA | 3.82 |

| Sequence | PBM binding z-score |
| --- | --- |
| TCGAGTAGGTTACGCGGGCATTCAGGGATGAAGA | -0.157 |
| AATACAGGGTGATCGTAGGCCAGAGTACGCACAG | 0.0765 |
| GGAACGAGGGCAAAGGTGATAGCATCTGTCGACG | 1.92 |
| CGATGTAGGTTAAGGGGGTCATTCAGTTTGAAAG | 7.68 |
| CACACTAGGTCAAAGGTCAAAGTCGAGCCAACCA | 6.85 |
| CCTAGTAGGTTACGAGGGGGCATTCAGTGCGAAT | 5.12 |
| ACTCGGAGGACAAAGGTAAGAGCTACGCCAGTGA | -0.371 |
| CGAACTAGGTCACCTGGACAGTGAAGAGGTTGGA | 2.34 |
| CGAACTAGGTCACCAGTACAGTGAAGAGGTTGGA | 2.27 |
| CCGAGTATGTTACGAGGGGGCATTCAGTGCGAAT | 4.06 |
| CGAACTAGGTCAAATGACAGTGAAAGGCGACGTA | 1.63 |
| CAAAATAGGTCAAGAGGTCAAAGTCCGCTTCCCG | 6.53 |
| CCTACGGGGCCAAGGTCATTGATCAGTCAAAGCA | 3.52 |
| ATCGAAATGTCGTGAGGTGAGTATACAGAAAGGC | -0.0568 |
| CCGAGTAGTTTACGAGGGGGCATTCAGTGCGAAT | 4.03 |
| CCTACTGGGCCAAAGGCCATTGATTCCAATGCTC | -0.327 |
| TCGAGTAGGCTACGGGGGCATTCAGGGATGAAGA | 2.2 |
| TGGAGTAGGTTACGGGGGCATTCAGGGATGAAGA | 4.24 |
| ATATGTAGGTTAGGCTCATTCAGAAAGTAGGGAA | -0.124 |
| CGTTCAAGGTCATAGGAGGTCAGTGAAGACAGAT | 6.67 |
